From PubChem BioAssay AID1076 (NMMLSC, 2008)
Unmarked numbers belong to inactive results. Calls of active or inactive are those of the source.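 How the source made its calls: active means cell event count below 40, meaning activity score above 60 where score is 100 minus count; inactive means the rest.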

test: cytotoxicity in LNCaP prostate cells – cell-based, cell event count, single point, cytotoxicity control for prostate differentiation activator project, confirmation (AID 1076); conditions: LNCaP cell loss, flow cytometry event count, 4 d; at 100 µM; active compounds read low;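 further: counts scatter-gated live cells after medium removal discards detached dead cells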

Row | SMILES | cell event count
1 | COc1ccc(S(=O)(=O)Nc2ccc(F)c(Cl)c2)cc1OC | 18
2 | O=C(COc1ccc(S(=O)(=O)N2CCCC2)cc1Cl)NC1CC1 | 355
3 | Cc1noc(C)c1S(=O)(=O)N1CCC(C(=O)NCCN2CCC(C)CC2)CC1 | 300
4 | Cc1nc(NCCNC(=O)c2ccco2)c2c(C)c(C)sc2n1 | 83
5 | CC(C)CCNC(=O)C1CCN(c2nc3ccccc3o2)CC1 | 73
6 | CCOC(=O)N1CCN(CC(=O)Nc2cc(C)nn2-c2nc3ccccc3s2)CC1 | 259
7 | O=C(NCCCN1CCOCC1)c1cc2c(s1)CSC2 | 191
8 | O=c1cc(-c2ccccc2)[nH]c2ccccc12 | 9 (active)
9 | Cc1ccc(Cn2c(C(=O)NCCCN3CCOCC3)cc3sccc32)cc1 | 279
10 | COc1ccc(-c2ccc(-c3noc(-c4ccccc4)n3)c(OC)n2)cc1 | 30 (active)
11 | O=C(CCn1c(=O)oc2ccccc21)NCCCN1CCN(c2ccc(F)cc2)CC1 | 213
12 | O=C(NCC1CCCO1)C1CC(c2ccc(Cl)c(Cl)c2)=NO1 (stereo not drawn) | 85
13 | CCOC(=O)N1CCC(=C2c3ccc(Cl)cc3CCc3cccnc32)CC1 | 7
14 | CCCN(CCC)CCNC(=O)C1CCN(Cc2nc(-c3ccc(Cl)cc3)oc2C)CC1 | 55
15 | N=c1n(CCN2CCCCC2)c2ccccc2n1CC(O)COc1ccccc1 (stereo not drawn) | 20
16 | Cn1c(=O)cc(OCC(=O)NCCCN2CCN(c3ccccc3F)CC2)c2ccccc21 | 227
17 | Cc1cccc(-c2nc(CN3CCCC(C(=O)NC4CCCCC4)C3)c(C)o2)c1 (stereo not drawn) | 28
18 | Cc1ccccc1-c1nc(CN2CCC(C(=O)NCc3ccco3)CC2)c(C)o1 | 158
19 | Cc1oc(-c2ccccc2F)nc1CN1CCC(C(=O)NCc2ccco2)CC1 | 330

Row | SMILES | cell event count
20 | COc1ccc(-c2ccc(-c3nnn(CC(C)=O)n3)cc2)cc1 | 145
21 | CCN1CCN(c2cc(C)c3cc(NC(=O)c4ccc(Br)o4)ccc3n2)CC1 | 36
22 | CCN1CCN(CCNC(=O)C2CCCN(Cc3nc(-c4cccc(Cl)c4)oc3C)C2)CC1 (stereo not drawn) | 14
23 | Cc1cc(=O)c2ccccc2[nH]1 | 143
24 | COc1ccc(Cl)cc1N1CCN(CCNC(=O)Nc2ccccc2C)CC1 | 6
25 | Cc1oc(-c2ccccc2F)nc1CN1CCC(C(=O)NC2CC2)CC1 | 363
26 | Oc1ccccc1CNc1nc2ccccc2n1CCN1CCCCC1 | 44
27 | Cn1nc(-c2ccc(Cl)cc2)c2cc(C(=O)NCCCN3CCOCC3)sc21 | 33
28 | O=C(Cn1ccc2ccccc2c1=O)NCCC(=O)N1CCN(c2cccc(C(F)(F)F)c2)CC1 | 232
29 | COC(=O)C1=C(C)N=c2s/c(=C/c3cccs3)c(=O)n2C1c1cccs1 (stereo not drawn) | 125
30 | O=c1cc(N2CCc3ccccc3C2)[nH]c(=O)n1C1CCCCC1 | 143
31 | Cc1ccc(S(=O)(=O)NCCCCC(NC(=O)OC(C)(C)C)C(=O)O)cc1 (stereo not drawn) (tested in a mixture with another compound) | 203
32 | Cc1ccc(CNc2nc3ccccc3n3nnnc23)cc1 | 245
33 | O=C(NCCc1c[nH]c2ccccc12)C(F)(F)C(F)F | 111
34 | O=C(NCCCN1CCN(c2ccccc2F)CC1)C1CCN(S(=O)(=O)N2CCOCC2)CC1 | 156
35 | CCOC(=O)c1[nH]c(C)c(C(=O)N2CCc3ccccc32)c1C | 13 (active)
36 | CN(C)c1ccc(-c2nn3c(-c4ccc(Cl)cc4Cl)nnc3s2)cc1 | 6 (active)
37 | COc1ccc(-c2cc3c(=O)n(CC(=O)NC4CCN(Cc5ccccc5)CC4)ncn3n2)cc1 | 180
38 | Cc1oc(-c2ccccc2F)nc1CN1CCC(C(=O)NCCC2=CCCCC2)CC1 | 17
